PrPC TRFRET – cell surface PrPC inhibition, primary TR-FRET screen | P04156 | hit rate 0.43% among 370,000 | inhibition, % at 13.8 µM | TR-FRET read-out; in the data active = inhibition above about 24%
DUSP3 inh – DUSP3 (human) phosphatase inhibition; recombinant VHR phosphatase, pNPP absorbance; P51452; inhibition, % at 13.3 µM; hit rate 0.52% among 290,000; in the data active = inhibition above about 50%
Target sequence (P51452 whole entry, looked up): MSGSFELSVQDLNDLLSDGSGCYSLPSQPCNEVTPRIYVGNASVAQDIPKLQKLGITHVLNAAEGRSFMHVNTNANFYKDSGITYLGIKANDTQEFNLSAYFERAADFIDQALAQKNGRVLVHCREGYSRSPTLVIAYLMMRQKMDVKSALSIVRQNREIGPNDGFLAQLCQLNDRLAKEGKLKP
Sa RN4220 lethal – kills Staphylococcus aureus RN4220. S. aureus RN4220 growth, OD600, 16 h. inhibition, % (test concentration not listed). hit rate 0.33% among 330,000. AID 1259311; in the data active = inhibition above about 85%
PfHsp40 rescue – compounds rescuing yeast from Plasmodium falciparum HSP40 toxicity; AID 504582; S. cerevisiae expressing PfHsp40, growth rescue, ATP luminescence; hit rate 0.68% among 340,000; growth rescue, % at 12.5 µM; in the data active = growth rescue above about 28%, passing the limit was not always enough;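 also: yeast W303a lacking pdr1 and pdr3 grown in galactose medium; growth measured after three days at 30 °C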
Sa ugtP lethal – compounds lethal to S. aureus RN4220 ugtP deletion mutant | OD600 growth, 16 h | growth inhibition, % (concentration not given with the values) | hit rate 0.54% among 330,000; in the data active = growth inhibition above about 68%
Each line names hits and unclear results; the compound was inactive in the other large screens. Only some compounds are listed: those with a hit (about 1.8% of all), similar ones and a draw of the others.

COc1cccc(-c2sc3ccc(OC)cc3c2-c2ccc(OCCN3CCOCC3)cc2)c1	none (no result: DUSP3 inh, Sa RN4220 lethal, Sa ugtP lethal)
O=S(=O)(Nc1cccc(-c2nc3cccnc3s2)c1)c1ccc2c(c1)CCCC2	Sa ugtP lethal 93
COc1cccc(N2CCN(c3ncnc4c3[nH]c3ccc(F)cc34)CC2C)c1 (centres undefined)	PrPC TRFRET 85
Cc1ccc2[nH]cc(CCNC(=O)c3cccs3)c2c1	DUSP3 inh 52.0
NC(=NOC(=O)C1CC1)c1ccc([N+](=O)[O-])s1	none (no result: PrPC TRFRET, DUSP3 inh, PfHsp40 rescue)
O=C(NCC(c1cccnc1)N1CCN(c2ccc(F)cc2)CC1)C1CCCCC1 (centres undefined)	PfHsp40 rescue 70
Cc1ccc(C)c(Cn2nc(-c3ccccc3)ccc2=O)c1	DUSP3 inh 53
CCOc1cccc(C=NNc2ccc(S(=O)(=O)N(CC)CC)cn2)c1O	Sa ugtP lethal 100 (no result: PrPC TRFRET, DUSP3 inh, PfHsp40 rescue)
COc1cccc(-c2sc3ccc(OC)cc3c2-c2ccc(OCCN(C)C)cc2)c1	PfHsp40 rescue 31 (no result: DUSP3 inh, Sa RN4220 lethal, Sa ugtP lethal)
COc1ccc2[nH]c(=O)c(CN(Cc3cccnc3)C(=O)Nc3ccccc3)cc2c1	PfHsp40 rescue 287.8
COC(=O)C1=C(c2ccc(C(C)=O)cc2)CC2CCC1N2C(=O)N1CCOCC1 (centres undefined)	none (no result: PrPC TRFRET, DUSP3 inh, PfHsp40 rescue)
COc1cc(C=CC(=O)OCC(=O)NC(=O)NC(C)C)cc(OC)c1OC	none (no result: PrPC TRFRET, DUSP3 inh, PfHsp40 rescue)
C#CCOCCOCCOCCNc1nc(N2CCN(C(=O)CCCCCCCCCCNC(=O)C(CCSC)n3cc(CCO)nn3)CC2)nc(N2CCN(C(=O)CCCCCCCCCCNC(=O)C(CCC(=O)O)n3cc(CCCCCN)nn3)CC2)n1 (centres undefined)	none (no result: PrPC TRFRET, DUSP3 inh, PfHsp40 rescue)
Oc1ccc(N2CCN(CC(O)c3ccccc3)CC2)cc1 (centres undefined)	DUSP3 inh 50
CCC(ONc1ccccc1C(F)(F)F)(C(=O)NN(C)C)c1ccccc1 (centres undefined)	PfHsp40 rescue 54 (no result: DUSP3 inh)
FC(F)(F)c1cccc(N2CCc3cn[nH]c32)c1	PfHsp40 rescue 292
CC(=O)Oc1ccc(C(=O)C2C3C(=O)N(c4ccccc4)C(=O)C3C3C=CC=NN32)cc1 (centres undefined)	none (no result: PrPC TRFRET, DUSP3 inh, PfHsp40 rescue)
COC(=O)c1cccc(NC(=S)Nc2ccc(Cl)c(Cl)c2)c1	Sa RN4220 lethal 100, Sa ugtP lethal 90
Cc1cc(C(=O)Nc2cccc3c2OC(CN(C)S(C)(=O)=O)C(C)CN(C(C)CO)C3=O)n(C)n1 (centres undefined)	none (no result: PrPC TRFRET, DUSP3 inh, PfHsp40 rescue)
O=C1CC(N2CCN(c3ccc(O)cc3)CC2)C(=O)N1c1ccc2c(c1)OCO2 (centres undefined)	none
CCOC(=O)Cc1csc(NC(=O)CSc2nc(N)c3c(C)c(C)sc3n2)n1	DUSP3 inh 50
O=C(O)CCCCCN1C(=O)C(O)=C(C(=O)C=Cc2ccccc2)C1c1cccc([N+](=O)[O-])c1 (centres undefined)	none (no result: PrPC TRFRET, DUSP3 inh, PfHsp40 rescue)
O=C(NN=Cc1ccc(OCC(=O)N2CCCC2)cc1)C(=O)NC1CC1	none (no result: PrPC TRFRET, DUSP3 inh, PfHsp40 rescue)
COc1ccc(C(=O)Oc2ccc(C=NNC(=O)c3ccccc3OC)cc2[N+](=O)[O-])cc1	none (no result: PrPC TRFRET, DUSP3 inh, PfHsp40 rescue)
COc1ccccc1C=NNc1nccnc1Cl	none (no result: PrPC TRFRET, DUSP3 inh, PfHsp40 rescue)
CSc1nc2ccccc2n1CC(=O)Nc1ccccc1	none
Cc1cc2ncn(/N=C/c3ccc([N+](=O)[O-])o3)c2cc1C	DUSP3 inh 52 (no result: Sa RN4220 lethal, Sa ugtP lethal)
CC(=O)N1CCN(c2ccc(OC[C@H]3CO[C@](Cn4ccnc4)(c4ccc(Cl)cc4Cl)O3)cc2)CC1	PfHsp40 rescue 102 (no result: Sa RN4220 lethal, Sa ugtP lethal)
CCCC(=O)N1CCN(c2ccc(NC(=S)NC(=O)c3cccc(C)c3)cc2)CC1	Sa ugtP lethal active
O=C(NC(CO)Cc1ccc([N+](=O)[O-])cc1)C(Cl)Cl (centres undefined)	Sa RN4220 lethal 94, Sa ugtP lethal 99 (no result: PrPC TRFRET)
COc1cccc(/C=N/Nc2ncnc3scc(-c4ccccc4)c23)c1O	PfHsp40 rescue 422 (no result: Sa RN4220 lethal, Sa ugtP lethal)
COc1ccc(-c2cc(C(=O)Nc3ccc(F)cc3F)no2)cc1	DUSP3 inh 55
COc1cccc(-c2sc3ccc(OC)cc3c2-c2ccc(O)cc2)c1	PfHsp40 rescue 103 (no result: DUSP3 inh, Sa RN4220 lethal, Sa ugtP lethal)
O=C1NC(=S)S/C1=C\C=C\c1ccc([N+](=O)[O-])o1	Sa RN4220 lethal 100, Sa ugtP lethal 100
O=[N+]([O-])c1cc2oc3c(c2c(C=NCc2ccccc2)c1O)CCCC3	PfHsp40 rescue 230
COC(=O)C1=C(c2ccc(OC)c(OC)c2)CC2CCC1N2C(=O)NCCO (centres undefined)	none (no result: PrPC TRFRET, DUSP3 inh, PfHsp40 rescue)
CCN(CC)S(=O)(=O)c1ccc(NC(=O)Nc2cccc(C(F)(F)F)c2)cc1	PrPC TRFRET 42.8
Cc1csc2ncc(C(=O)Nc3ccccc3F)c(=O)n12	none
CC(C)(O)C=CC[C@](C)(O)C1CC[C@]2(C)C1C(OC1OC(CO)C(O)C(O)C1O)CC1[C@@]3(C)CCC(O)C(C)(C)C3C(O)C[C@]12C (some centres undefined)	none (no result: PrPC TRFRET, DUSP3 inh, PfHsp40 rescue)
Oc1c(I)cc(I)c2cccnc12	Sa RN4220 lethal 95.5, PfHsp40 rescue inconclusive, Sa ugtP lethal 95.8
O=C(/C=C/NCc1cccnc1)c1ccc(-c2ccccc2)cc1	PfHsp40 rescue 114
Oc1c(Cl)cc(Cl)cc1C=Nc1ccc(N2CCOCC2)cc1	DUSP3 inh 60
CCOC(=O)C1C2COc3ccc(Cl)cc3C2N2C(=O)c3ccc(Cl)cc3NC(=O)[C@@]12C (some centres undefined)	none (no result: PrPC TRFRET, DUSP3 inh, PfHsp40 rescue)
C[C@H]1COC2=C1C(=O)C(=O)c1c2ccc2c1CCCC2(C)C	PfHsp40 rescue 72 (no result: PrPC TRFRET)
COC(=O)C1=C(c2ccc(F)cc2OCc2ccccc2)CC2CCC1N2C(=O)NCc1cccc(OC)c1 (centres undefined)	none (no result: PrPC TRFRET, DUSP3 inh, PfHsp40 rescue)
O=C(NC(=S)Nc1ccc(CN2CCCCC2)cc1)c1ccco1	PfHsp40 rescue 128.1
[O-]C(=C(C(=S)Nc1cccc2ccccc12)[n+]1ccccc1)c1ccc2c(c1)OCCO2	PfHsp40 rescue 35 (no result: PrPC TRFRET, DUSP3 inh)
Cc1cc(-c2n[nH]c(=S)n2N=Cc2ccc(C)s2)n[nH]1	none (no result: PrPC TRFRET, DUSP3 inh, PfHsp40 rescue)
S=C(NC1CCCC1)N1CCN(c2cccc(Cl)c2)CC1	PfHsp40 rescue 47
CCOC(=O)CC1c2ccc(C(F)(F)F)cc2S(=O)(=O)N1C(C)C (centres undefined)	none (no result: PrPC TRFRET, DUSP3 inh, PfHsp40 rescue)
Nc1c(-c2ccccc2)nc(Cl)nc1-c1ccccc1	none
O=C(NCc1cccnc1)/C(=C/c1ccc(Cl)cc1)NC(=O)c1ccccc1	none
COc1ccc(NC(=O)Cc2ccc(Cl)c(Cl)c2)cn1	none
Cc1ccc(O)c(N=Cc2cc(Cc3ccccc3)cc([N+](=O)[O-])c2O)c1	PfHsp40 rescue 124
O=C(Nc1nncs1)c1ccc(S(=O)(=O)c2ccccc2)cc1	PfHsp40 rescue 173
CCN(CC)S(=O)(=O)c1ccc(Cl)c(NC(=O)CSc2cccc[n+]2[O-])c1	none
O=C(Nc1ccccc1C(=O)Nc1nncs1)c1ccccc1	none
COc1cc(C(=O)N2CCCN(C)CC2)cc(OC)c1C	DUSP3 inh 57
O=S(=O)(N1CCCCC1)n1nnc2ccccc21	PfHsp40 rescue 39
O=c1cc(-c2ccccc2)oc2cc(O)c(O)c(O)c12	PfHsp40 rescue 141 (no result: DUSP3 inh)
CCc1c(C2(O)CCCCC2)[nH]c2ccc(C(F)(F)F)cc12	PfHsp40 rescue 351 (no result: Sa RN4220 lethal, Sa ugtP lethal)
CCOc1ccccc1CN1CCNC(=O)C1CC(=O)NCCCn1cccn1 (centres undefined)	DUSP3 inh 51
COC(=O)C1=C(c2ccc(F)cc2F)CC2CCC1N2C(=O)NC1Cc2ccccc2C1 (centres undefined)	none (no result: PrPC TRFRET, DUSP3 inh, PfHsp40 rescue)
COc1ccc(C(=O)Nc2ccc(C(=O)O)cc2NC(=O)c2ccc(OC)cc2)cc1	none
O=C(NCc1ccco1)Nc1ccc([N+](=O)[O-])cc1	none
CC(/C=N/NC(=O)c1cccs1)=C\c1ccco1	DUSP3 inh 51 (no result: Sa RN4220 lethal, Sa ugtP lethal)
Oc1c(Cl)cc(Cl)c2cccnc12	none
CC=C(C)C(=O)Nc1cccc(C2=NOC3(C2)CC(C(N)=O)N(C(=O)C2CCC(=O)N2)C3)c1 (centres undefined)	none (no result: PrPC TRFRET, DUSP3 inh, PfHsp40 rescue)

High-throughput results from PubChem.
